The results in this text go back to PubChem BioAssay AID463173 (ICCB-Longwood Screening Facility, Harvard Medical School, 2010).

The structures appear in SMILES notation. Among all 52,000 compounds or so, about 1,700 (3.3%) were called active. Only a selection was taken, and actives are over-represented in it overall. Unmarked numbers belong to inactive results. No stated cut-off is given here; in the data, active means survival mostly below about 52% (no sharp cut-off); inactive means mostly above about 56%.

The subject of this assay is Wild type. Kind of assay: growth inhibition of S. aureus wild type versus tarO mutant, primary screen, teichoic acid synthesis inhibitors, RN4220, OD600 (AID 463173). To be noted: S. aureus RN4220 wild type/DeltatarO growth, OD600, 18 h, active compounds read low, screened at 18.75 µg/mL (by protocol).
In the case of `Cn1cc(CN(C(=O)Nc2ccccc2)C2CCCCC2)c2ccccc21`, the survival is -1% (active).
For the compound `COc1cc(Cl)c(C)cc1NC(=O)CNC(=O)Cn1ccc2ccccc2c1=O`, the survival is 65%.
Next, `CCc1ccc(C(=O)CC2(O)C(=O)N(Cc3ccc(C)cc3)c3ccccc32)cc1` (stereo not given): 48%; `COc1cc2c(cc1OC)C(COc1ccccc1OC)N(C(=O)c1ccc(S(=O)(=O)N3CCCC3)cc1)CC2` (stereo not given): 0% (active).
In the case of `O=S(=O)(Nc1cccc(-c2ccc(N3CCCCC3)nn2)c1)c1cccc(F)c1`, the survival is 119%.
Take `CC(C)c1ccc(OCC(=O)Nc2cc(-c3nc4ncccc4o3)ccc2Cl)cc1`: the survival is 128%.
The result for `CCOC(=O)c1c(C)oc2ncnc(Nc3ccc(OCC)cc3)c12` reads 72%; that for `CCCn1c(CNC(=O)c2ccc(F)cc2)nc2ccccc21`, 69%.
`COc1ccc(CNC(=O)c2ccc(-c3nc(CSc4ccccc4)c(C)o3)cc2)cc1OC`: the survival was 77%.
As to `O=C1c2[nH]nc(-c3ccc(Br)cc3)c2C(c2cccc(O)c2)N1c1ccc(Cl)cc1` (stereo not given), the survival is 1% (active).
Turning to `COc1ccc(-n2nc(C(=O)N3CCN(c4ccccc4OC)CC3)c3c4ccccc4n(C)c3c2=O)cc1`, the survival is 80%.
For `O=S(=O)(NCc1nc2cccnc2n1Cc1ccc(F)cc1)c1ccc(Cl)s1`, the survival is -6% (active).
`Cc1cc(Br)ccc1NC(=O)C1CCN(S(=O)(=O)c2ccc(Br)s2)CC1`: the survival is 70%.
On to `COCCn1c(C)cc(O)c(C(c2ccc(Cl)cc2)N2CCN(c3ccccc3)CC2)c1=O` (stereo not given), for which the survival is 65%.
Consider `CCC1Oc2ccccc2N(CC(=O)NCc2ccc(C)cc2)C1=O` (stereo not given), for which the survival was 77%.
In the case of `CCS(=O)(=O)c1oc(-c2ccc(F)cc2)nc1S(=O)(=O)c1ccc(Br)cc1`, the survival is -1% (active).
`CCOc1ccc(NC(=O)C(=O)NCCc2csc3nc(-c4ccccc4F)nn23)cc1`: the survival was -3% (active).
For `CCOC(=O)c1noc2ncnc(NCc3ccccc3OC)c12`, the survival is 72%.
Consider `O=C(c1ccco1)n1nc(-c2ccc(Cl)cc2)nc1NCc1ccccc1`, for which the survival was 74%.
As to `O=C(COc1ccc(Cl)cc1Cl)Nc1ccc(C(=O)OC2CCCCC2)cc1`, the survival was 78%.
Regarding `N#CSc1cnc(NC2CCCCC2)s1`, the survival was 2% (active).
On to `CCOc1ccc2ncc3c(-c4cccc(OC)c4)nn(-c4ccccc4)c3c2c1`, for which the survival was 125%.
As to `CCOC(=O)c1ccc(CN(Cc2ccc(F)cc2)S(=O)(=O)c2ccc(F)cc2)cc1`, the survival was 68%.
Consider `Cc1ccccc1NC(=O)c1c(NC(=O)c2ccncc2)sc2c1CCC(C(C)(C)C)C2` (stereo not given), for which the survival was 91%.
As for `Cc1ccc(C)c(N2CCN(C(=O)C3CCC(CNS(=O)(=O)c4ccc(Br)s4)CC3)CC2)c1` (stereo not given), the survival is 76%.
The result for `COc1ccc2c(c1)c1c(c(=O)n(Cc3ccccc3)c(=O)n1Cc1ccc(C)cc1)n2C` reads 87%.
Next, `CCN(Cc1ccccc1)S(=O)(=O)c1ccc(F)c(C(=O)Nc2ccc(C(C)C)cc2)c1`: 95%; `Cc1ccc(CCNC(=O)CCSCc2ccccc2F)cc1`: -6% (active).
In the case of `COC(=O)c1cc(S(=O)(=O)N2CCN(c3ccc(OC)cc3)CC2)c[nH]1`, the survival was 85%.
On to `Cc1nc(N2CCOCC2)c2c(C(=O)Nc3cccc(C(F)(F)F)c3)c(C)oc2n1`, for which the survival was 78%.
With `Cc1ccc(C)c(NC(=O)CN(Cc2ccccc2)S(=O)(=O)c2ccc3nc(C)sc3c2)c1`, the survival was 66%.
In the case of `Oc1ccc(NCc2ccccc2OCc2ccccc2Cl)cc1`, the survival was 82%.
For the compound `CCCN(CCC)CCNC(=O)c1cc2c(-c3ccccc3F)nn(C)c2s1`, the survival is 97%.
Next, `CCCN(C(=O)c1cc2c(s1)-c1ccccc1OC2)c1ccccc1F`: -2% (active).
Take `CC(=O)Nc1ccc(C(=O)Nc2ccc3c(c2)N(C2CCCC2)C(=O)c2ccccc2S3)cc1`: the survival was -6% (active).
Turning to `COc1ccc(Nc2cc(C(=O)NCCCN(C)C3CCCCC3)c3ccccc3n2)c(OC)c1`, the survival was 92%.
`O=C(NCc1ccco1)c1ccc2c(c1)N(Cc1ccc(Cl)cc1)C(=O)c1ccccc1S2=O` (stereo not given): the survival is 165%.
Regarding `CC(C)(Oc1ccc(Cl)cc1)C(=O)Nc1ccc(-c2nc3ncccc3o2)cc1`, the survival is 74%.
For `COc1ccc(CC(=O)NCC(c2ccc(N(C)C)cc2)N2CCOCC2)cc1` (stereo not given), the survival was 81%.
With `CCc1ccccc1Nc1nc2ccccc2n2cnnc12`, the survival was 147%.
The result for `N#C/C(=C\c1cc(Br)c(O)c(Br)c1)c1nc2ccccc2c(=O)[nH]1` reads 94%; that for `CCN(CCCNC(=O)c1cc2c(Cl)nc3ccccc3c2s1)Cc1ccccc1`, 96%; that for `CCOc1ccccc1CNC(=O)Cn1nc(N2CCN(c3ccccc3)CC2)ccc1=O`, 82%.
As for `COc1ccccc1/C=C/c1nc2ccccc2n1C(C)C`, the survival is 2% (active).
Regarding `COc1ccc(Cn2ccc3nc(C)c(C(=O)NCc4cccc(OC)c4)cc3c2=O)cc1`, the survival is 75%.
With `Cc1ccc(S(=O)(=O)c2nc(-c3ccccc3F)oc2N2CCCCC2)cc1`, the survival was 17% (active).
As for `CCOC(=O)c1nc(Nc2cccc(C)c2)c2ccccc2n1`, the survival is 83%.
As to `CCOc1ccccc1NS(=O)(=O)c1c(C(=O)OC)sc2cccc(F)c12`, the survival is -3% (active).
`COc1ccc(N2CCN(c3oc(/C=C/c4ccc(F)cc4)nc3C#N)CC2)cc1`: the survival is 84%.
Regarding `CCCCN(CC)C(=O)CSc1nc2n[nH]c(C)c2c(=N)n1-c1cccc(C)c1`, the survival was 78%.
`Cc1ccc2nc(CSc3nnc(NC(=O)COc4ccccc4)s3)cc(=O)n2c1`: the survival is 63%.
On to `Cc1cccc(CN2C(=O)c3ccccc3Sc3ccc(C(=O)NCc4ccco4)cc32)c1`, for which the survival is 75%.
On to `Clc1cccc(CSc2nc(NCCc3ccccc3)c3ccccc3n2)c1`, for which the survival is 66%.
With `O=C(COc1ccccc1)Nc1ccc2nc(SCCOc3ccccc3)sc2c1`, the survival was 94%.
Take `Cc1ccc(C)c(C(=O)CSc2nc(-c3ccccc3)nc3c2CCCC3)c1`: the survival is 6% (active).
Turning to `CCOc1ccc(NC2SC(=O)N(Cc3ccccc3)C2=O)cc1` (stereo not given), the survival was 72%.
The result for `CCOc1ccc(CCNC(=O)c2ccc3nc(N4CCC(C)CC4)sc3c2)cc1OCC` reads 73%; that for `CCCCN(CC)CCNC(=O)CCn1cnc2onc(-c3ccc(F)cc3)c2c1=O`, 72%.
As to `COc1cc2c(cc1OC)n(CC(=O)c1ccc(C)cc1C)c(=O)n1nc(CCn3nc(C)cc3C)nc21`, the survival was 74%.
Next, `CCOC(=O)c1cnc2ccc(C)cc2c1NCCc1ccc(OC)c(OC)c1`: 117%.
As to `CCc1nn(CC(=O)NCC(C)c2ccccc2)c(=O)c2cc3c(OC)cccc3n12` (stereo not given), the survival is 89%.
The result for `CCSc1nc2ccccc2c(OCc2ccc(Cl)cc2)c1C(=O)OC` reads 88%.
Consider `COc1ccc(-n2ncc(C(=O)N3CCc4ccccc4C3)c2C2CCN(C(=O)OC(C)(C)C)CC2)cc1`, for which the survival is 63%.
As to `CCc1ccc(NC(=O)CC2C(=O)N(c3cccc(C)c3)C(=O)N2Cc2cccs2)cc1` (stereo not given), the survival was -3% (active).
Next, `Cc1ccccc1CSc1nc2cc(C(=O)NC3CCCC3)ccc2c(=O)n1Cc1ccccc1`: 94%; `O=C(CSc1ccc(-c2ccc(F)cc2)nn1)N1CCOCC1`: 112%; `CCc1ccc(NC(=O)CC2C(=O)N(c3cccc(OC)c3)C(=O)N2C2CCCC2)cc1` (stereo not given): 120%.
As to `O=C(NCc1ccc2c(c1)OCO2)C1CCN(c2ccc(S(=O)(=O)N3CCCC3)cc2)CC1`, the survival was 101%.
Next, `CC(C)(C)c1ccc(-c2nc(NC(=O)CSc3ncnc4sc5c(c34)CCCC5)ns2)cc1`: 73%; `COc1ccc2c(Sc3ccc(Cl)cc3)c(C(=O)NCCCN3CCCCC3)[nH]c2c1`: -1% (active).
The result for `Cc1nn(C(=O)c2ccccc2F)c(C)c1S(=O)(=O)N1CCCCCC1` reads 70%; that for `CCc1ccccc1N1CC(c2nc3ccccc3n2CC(C)C)CC1=O` (stereo not given), 91%; that for `O=C(Nc1ccccc1NC(=O)c1cccs1)c1cccs1`, 111%.
With `O=C(NCCCN1CCN(c2ccccc2F)CC1)c1cc2c(s1)-c1ccccc1OC2`, the survival was 11% (active).
In the case of `COc1ccc(C(=O)Nc2nc3c(s2)CCc2cc(OC)ccc2-3)cc1`, the survival was 41%.
On to `Cc1ccc2oc(=O)n(CCCOc3ccccc3Cl)c2c1`, for which the survival was -10% (active).
Next, `Cc1ccc(C)c(NC(=O)C(Cc2ccccc2)n2cccc2)c1` (stereo not given): 134%.
As to `Cc1ccc2nc(Cl)c3cc(C(=O)N4CCCCC4C)sc3c2c1` (stereo not given), the survival was 21%.
Consider `CCOC(=O)CSc1nc2cc3c(cc2c(=O)n1CCCCCC(=O)NCc1ccc2c(c1)OCO2)OCO3`, for which the survival is 81%.
For `CCN1CCN(c2c(S(=O)(=O)c3ccccc3)cnc3ccc(Cl)cc23)CC1`, the survival was 119%.
As for `CCOC(=O)c1ccc(N2C(=O)c3n[nH]c(C)c3C2c2cccc(Br)c2)cc1` (stereo not given), the survival was 3% (active).
For the compound `Cc1cc(N2CCN(c3cccc(C(F)(F)F)c3)CC2)n2nc(-c3ccccc3)nc2n1`, the survival was 87%.
For the compound `O=C(Cn1c(=O)nc(-c2ccccc2)c2cc(Cl)ccc21)NCCc1ccccc1`, the survival was 69%.
The result for `CCOc1cccc(NC(=O)c2ccc(F)c(S(=O)(=O)N(CC)c3cccc(C)c3)c2)c1` reads 82%.
With `CCc1ccc(OCc2nc(-c3ccc(-n4cccc4)cc3)no2)cc1`, the survival was 104%.
Turning to `Cc1ccc(OCC(=O)Nc2ccc(OCc3cc(=O)n4cccc(C)c4n3)cc2)cc1C`, the survival is -6% (active).
Next, `CCc1cccc(C)c1NC(=O)c1cc(CN2CCCC2)on1`: 72%; `CCCCN(CC)CCNc1ncnc2onc(-c3ccc(Cl)cc3)c12`: 82%; `O=C(c1nc(-c2ccc(Cl)cc2)n2c1CCCCC2)N1CCN(c2ccc(F)cc2)CC1`: 70%.
Take `CCc1ccccc1NC(=O)N1CCN(C(=O)c2nsc3ccccc23)CC1`: the survival was -1% (active).
